tim10-1 inh: growth inhibitors of tim10-1 mutant yeast, primary screen, luminescence, uHTS. S. cerevisiae tim10-1 ts strain growth, BacTiter-Glo, 24 h. inhibition, % at 20 µM. 330,000 tested, 2.2% active. AID 463190, 2010;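 active = inhibition of at least 40%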;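 note: mutant grown at 25 °C; 0% = DMSO wells with yeast and 100% = wells holding no yeast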
Beta2AR agonist: beta2AR agonists driving receptor internalization, primary screen, cell-based, FAP fluorogen, flow cytometry | Beta-2 adrenergic receptor (Homo sapiens), P07550 | Am2.2-beta2AR cells | response, % (concentration not given with the values) | 340,000 tested, 0.43% active;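 active = response above a set limit, near 3 SD of response in nonfluorescent compounds, cut at about 42% in these data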
Target sequence (P07550 whole entry, looked up): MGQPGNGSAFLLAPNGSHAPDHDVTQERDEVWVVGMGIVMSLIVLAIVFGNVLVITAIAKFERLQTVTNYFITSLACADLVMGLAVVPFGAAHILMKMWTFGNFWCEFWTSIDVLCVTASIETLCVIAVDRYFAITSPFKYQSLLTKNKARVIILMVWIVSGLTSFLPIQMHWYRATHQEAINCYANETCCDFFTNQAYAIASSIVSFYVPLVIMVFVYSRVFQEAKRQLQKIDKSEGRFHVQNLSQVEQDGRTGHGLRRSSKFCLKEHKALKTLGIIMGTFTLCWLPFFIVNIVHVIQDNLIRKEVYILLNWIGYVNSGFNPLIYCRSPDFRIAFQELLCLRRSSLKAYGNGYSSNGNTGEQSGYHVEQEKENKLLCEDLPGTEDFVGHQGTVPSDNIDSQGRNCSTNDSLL
TIM10 inh: growth inhibitors of isogenic TIM10 control yeast, primary screen, counter-screen for tim10-1 yeast inhibitor project, luminescence, uHTS; S. cerevisiae TIM10 strain growth, BacTiter-Glo luminescence, 24 h; inhibition, % at 10 µM; 330,000 tested, 1.4% active; AID 463195, 2010;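 active = inhibition of 40% or more at the single tested concentration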;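 note: wild-type TIM10 isogenic control strain grown at permissive 25 °C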
tim23-1 inh: growth inhibitors of tim23-1 mutant yeast, primary screen, luminescence, uHTS. S. cerevisiae tim23-1 growth, BacTiter-Glo luminescence, 24 h. 330,000 tested, 1.3% active. inhibition, % at 20 µM;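 active = growth inhibition of the mutant yeast at or above 50%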;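 note: temperature-sensitive mutant grown at 25 °C; plate controls were DMSO-treated mutant yeast for no effect and medium wells lacking yeast for full effect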
PfHsp90 yeast 2: growth inhibition of PfHsp90-expressing yeast, primary screen, antimalarial PfHsp90 inhibitor project, S. cerevisiae, BacTiter-Glo luminescence, single point, set 2; BacTiter-Glo ATP, 48 h; yeast lacking PDR1 and PDR3 efflux regulators; 310,000 tested, 0.32% active; AID 504621, 2011; inhibition, % at 9.4 µM;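 active = every replicate shows inhibition above about 80%, whatever the replicate mean, limit read from the data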;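 note: 0% = DMSO neutral controls and 100% = 20 µM radicicol positive controls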
tim10-1 conf: growth inhibitors of tim10-1 mutant yeast, confirmation, single concentration, luminescence, S. cerevisiae; S. cerevisiae tim10-1 ts strain growth, BacTiter-Glo, 24 h; AID 463213, 2010; inhibition, % at 20 µM; 7,400 tested, 56% active; shares compounds with tim10-1 inh;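 active = inhibition of yeast growth at or above a set limit in either of two repeat tests at 20 µM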;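 note: tim10-1 mutant grown at permissive 25 °C to find synthetic lethal compounds; 0% = DMSO yeast wells and 100% = medium wells without yeast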
TIM10 conf: growth inhibitors of wild-type TIM10 yeast, confirmation, counter-screen for tim10-1 synthetic lethality project, single concentration, luminescence, S. cerevisiae; AID 463215, 2010; shares compounds with TIM10 inh; 4,600 tested, 63% active; inhibition, % at 10 µM; S. cerevisiae tim10 strain growth, BacTiter-Glo luminescence, 24 h;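 active = inhibition of yeast growth at or above a set limit in either of two replicates at 10 µM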;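 note: this counterscreen used the strain with wild-type TIM10; 0% = yeast with DMSO and 100% = medium wells lacking yeast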
* hit, by the source's call; nt = no result shown. Rows were chosen to be rich in hits. Some 3.8% of all compounds tested hit in one or more screens of this group.

SMILES	tim10-1 inh	Beta2AR agonist	TIM10 inh	tim23-1 inh	PfHsp90 yeast 2	tim10-1 conf	TIM10 conf
COc1ccccc1OCC(=O)N/N=C/C=C/c1ccc([N+](=O)[O-])o1	67.0*	13.1	47.7*	46.4	-0.5	83.7*	50.8*
O=C(CCl)c1ccc2c(c1)CCN2C(=O)C1CCCCC1	61.9*	22.1	76.1*	35.1	nt	36.2*	65.1*
Cc1ccc(C(c2nnnn2CCc2ccccc2)N2CCC(C)CC2)cc1 (stereo unspecified)	44.9*	-8.0	46.9*	44.3	-0.5	35.9*	-4.2
Cc1cccc(-c2cc3nc4c(c(N5CCCC(O)C5)n3n2)CCC4)c1 (stereo unspecified)	46.9*	-12.1	15.9	39.2	nt	14.7	nt
O=c1oc2ccccc2c(O)c1/C=C1\C=Nc2ccccc21	64.6*	48.0*	68.9*	-3.5	-52.3	71.5*	-6.7
O=C(CN1C(=O)NC2(CCCCCCC2)C1=O)Nc1cccc(Br)c1	1.3	-4.5	10.5	8.1	5.2	nt	nt
COC(=O)C1OCOC2C(C(=O)OC)OCOC12 (stereo unspecified)	nt	1.3	nt	nt	29.7	nt	nt
CC(=O)/C(=C\N(C)C)Sc1ccc(Cl)cc1	-7.9	-6.6	-3.8	-1.5	-24.7	nt	nt
CCS(=O)(=O)N1Cc2ccccc2CC1C(=O)NC(C)C12CC3CC(CC(C3)C1)C2 (stereo unspecified)	41.1*	3.6	46.5*	35.2	-13.0	30.5*	-16.6
Cc1cc(NC(=O)COC(=O)C(Nc2ccc(C(F)(F)F)cc2Cl)C(C)C)no1 (stereo unspecified)	52.6*	-5.5	50.0*	42.9	15.3	23.2	43.4*
Cc1cc(C)cc(OCC(=O)N2CCN(c3ncccn3)CC2)c1	0.2	-8.2	-2.9	11.7	1.2	nt	nt
Cc1ccnn1-c1ccc(C(=O)OCC(=O)Nc2ccc(F)cc2)cc1	0.6	3.0	-12.5	9.8	nt	nt	nt
O=c1[nH][nH]c(=O)c2c1[nH]c(=S)n2Cc1ccccc1	nt	2.4	nt	nt	-5.0	nt	nt
Cc1cccc(OCC(O)Cn2c(=N)n(Cc3ccccc3)c3ccccc32)c1 (stereo unspecified)	-1.2	8.0	20.2	-5.4	5.5	nt	nt
COc1cc(NC(=S)Nc2ccccn2)cc(OC)c1OC	32.9	-10.3	9.2	0.1	-30.8	nt	nt
CCc1cc(C(=O)N2CCCC(Nc3ccc(F)c(F)c3)C2)n(C)n1 (stereo unspecified)	0.6	10.6	-7.2	8.5	2.9	nt	nt
CC(=O)Nc1cc(NC(C)=O)cc(C(=O)N2CCCC3CCCCC32)c1 (stereo unspecified)	-12.3	-7.0	-19.7	-8.7	4.5	nt	nt
CCNC(=O)COc1ccc(/C=C2\COc3ccccc3C2=O)cc1OC	46.0*	20.2	35.8	39.3	5.9	29.0	nt
CCOc1cc(-c2noc(N)c2C#N)cc(OCC)c1OCC	67.7*	6.5	67.0*	47.5	6.4	60.8*	58.2*
C=CCc1c(C)nc(-c2ccccc2)nc1Nc1ccccc1O	46.8*	-343.0	63.5*	39.4	3.2	54.1*	54.2*
CCOC(=O)/C(=C/c1c(C)n(C)c2ccc([N+](=O)[O-])cc12)C(C)=O	58.2*	2.6	53.6*	48.5	9.9	37.2*	40.2*
CCOC(=O)c1sc(NCc2ccco2)c(-c2nc3ccccc3s2)c1N	31.5	12.5	19.6	26.2	-12.9	nt	nt
CN(C)c1nc(Cl)nc2c1nc(Cl)n2C1CCCCO1 (stereo unspecified)	nt	-3.9	nt	nt	15.8	nt	nt
CCOc1ccc(Nc2cc(C)nc(-n3nc(C)cc3C)n2)cc1	44.3*	21.1	42.2*	18.0	-1.1	0.8	7.4
Cc1ccc(S(=O)(=O)N(CC(=O)Nc2ccc(Cl)cc2)C(=O)N2CCN(C)CC2)cc1	-7.0	0.5	11.7	-1.8	-30.4	nt	nt
SMILES	tim10-1 inh	Beta2AR agonist	TIM10 inh	tim23-1 inh	PfHsp90 yeast 2	tim10-1 conf	TIM10 conf
CCc1ccc(/C(C)=N/Nc2cc(Cl)nc(C)n2)cc1	25.7	1.6	22.0	14.6	-27.8	nt	nt
COC(=O)[C@]1(CC(C)C)N[C@H](c2ccc(-c3ccc(Cl)c(Cl)c3)cc2)[C@@H]2C(=O)N(C)C(=O)[C@@H]21	24.4	-5.5	29.3	28.0	-7.0	nt	nt
COc1ccc(/C=C/C(=O)Nc2ccccc2)cc1S(=O)(=O)N1CCOCC1	-19.5	7.5	16.1	18.4	26.5	nt	nt
O=C(Nc1sc2c(c1C(=O)O)CCCCC2)c1ccccc1F	28.6	-10.1	17.5	27.7	-41.4	nt	nt
CC(C)(C)C(=O)N1CCC2CC1c1cc(Cl)ccc12 (stereo unspecified)	nt	-3.0	nt	nt	-13.3	nt	nt
Cc1cc(C(F)F)n2nc(C(=O)Nc3sc4c(c3C#N)CCC(C)C4)nc2n1 (stereo unspecified)	57.1*	-12.4	42.2*	47.6	nt	48.0*	42.0*
N#Cc1nc(-c2cccs2)oc1NCCc1ccccc1	57.0*	-12.7	64.8*	36.3	nt	38.1*	67.8*
COc1ccc2c(=O)c(-c3cnn(-c4ccccc4)c3)c(C)oc2c1	48.3*	-2.0	69.9*	46.4	11.4	29.1	65.2*
Cn1c(=O)c2c(nc(N3CCN(c4ccccn4)CC3)n2Cc2ccccc2Cl)n(C)c1=O	43.2*	-15.9	50.8*	23.7	-25.1	27.6	35.4*
O=[N+]([O-])c1ccc(S(=O)(=O)c2ccccc2)nc1	63.6*	30.4	60.1*	46.7	9.3	57.8*	52.1*
CC(C)OCCCn1c(=S)[nH]c2ncccc2c1=O	22.4	2.1	8.7	15.6	6.6	nt	nt
CCCCn1c(N)c(N(CC(C)C)C(=O)COc2cc(C)ccc2Cl)c(=O)[nH]c1=O	-5.5	-6.6	-1.7	6.8	-1.9	nt	nt
O=C(Nc1cccc(Cl)c1)c1ccc2c(c1)OCCO2	49.9*	4.3	60.2*	49.5	26.8	40.0*	71.5*
CCCC(C)Sc1nc2c([nH]1)c(=S)n(C)c(=O)n2C (stereo unspecified)	nt	3.7	nt	nt	-44.4	nt	nt
COc1ccc(S(=O)(=O)NCCSc2ccc(Cl)cc2)cc1OC	30.0	-5.9	22.3	33.7	18.2	nt	nt
O=C(NCC(=O)N(c1ccccc1)C(C(=O)NC1CCCCC1)c1ccncc1)c1ccco1 (stereo unspecified)	9.4	-7.9	-10.2	2.8	-5.0	nt	nt
Cc1ccc(/C=C/C(=O)Nn2cnnc2)cc1	55.7*	6.0	41.7*	44.7	15.8	27.0	38.8*
Cc1cc(C)c2nc3nc(C)c(C)cc3c(N)c2c1	62.1*	-2.0	80.9*	48.5	18.9	71.4*	80.9*
O=C(CN1CCN(c2ccccc2O)CC1)Nc1ccnn1C1CCCC1	-8.9	2.0	-8.1	-0.9	nt	nt	nt

Compound activity (PubChem)
